Our source for the Potency and outcome values is PubChem BioAssay (Tox21).

A number with no mark means an inactive call. Inconclusive results are not listed. Activity calls are given as the source filed them. Unless noted, calls follow the shape of the dose curve; as a rule, active = well fitted curve in the direction sought with a large enough effect in the repeat runs; inconclusive = weak or mixed curves; inactive = no such curve, though single readings can be large; an effect the other way counts as inactive or inconclusive.

A short description of assay [1]: qHTS assay to identify small molecule antagonists of the estrogen receptor alpha (ER-alpha) signaling pathway using the BG1 cell line in the presence of 0.1 nM 17-beta-estradiol - cell viability counter screen (AID 1259241). Also: nearly all actives have a fitted effect of over 40% in size. An outline of the steps: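 CellTiter-Fluor read (30 min, 37C) on ER-alpha/ERE-luc VM7Luc4E2 cells; 22 hr compound treatment; agonist 0.1 nM E2 final; same-well multiplex.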
Background: Quantitative high-throughput screening tests each substance at several concentrations.

Assay [2] can be described thus: qHTS assay to identify small molecule antagonists of the androgen receptor (AR) signaling pathway using the MDA cell line in the presence of 0.5 nM R1881 - cell viability counter screen (AID 1259242). Also: nearly all actives have a fitted effect of over 45% in size. An outline of the steps: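 MDA-kb2 cells (human breast carcinoma, stably carrying MMTV-luciferase reporter) were exposed to compounds with 0.5 nM R1881 (final) for 16 hr at 37C, 0% CO2; viability then read as live-cell protease fluorescence (CellTiter-Fluor, 30 min) in the same wells.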

Assay [3] can be described thus: qHTS assay to identify small molecule HDAC inhibitors (AID 1259364). Also: top concentration of the series differs between compounds; nearly all actives have a fitted effect of over 45% in size. The procedure, abridged: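 Wild-type HCT-116 cells were plated overnight, exposed to compounds for 2 h at 37 °C, then given HDAC-Glo class I/II luminogenic reagent for 30 min at room temperature before luminescence was read.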
The nature of assay [4]: qHTS assay to identify small molecule HDAC inhibitors - cell viability counter screen (AID 1259365). Also: series mostly up to about 92 µM; nearly all actives have a fitted effect of over 50% in size. The procedure, abridged:
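To flag cytotoxic hits, 1,500 wild-type HCT-116 cells per well, plated the day before, receive test compounds for 2hr at 37 C before CellTiter-Glo reagent and a luminescence read.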

Assay [5] in a line: qHTS assay to identify small molecule agonists of the sonic hedgehog signaling (Shh) pathway - cell viability counter screen (AID 1259366). Also: nearly all actives have a fitted effect of over 50% in size. An outline of the steps:
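Fluorescence from CellTiter-Fluor reports live cells in this counter screen. NIH/3T3-derived Gli1-Luc reporter cells receive test compounds for 24hr at 37C; reagent goes in at 23hr.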

A short description of assay [6]: qHTS assay to identify small molecule antagonists of the sonic hedgehog signaling (Shh) pathway - cell viability counter screen (AID 1259367). Also: nearly all actives have a fitted effect of over 55% in size. The procedure, abridged:
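Using CellTiter-Fluor, viability of Gli1-Luc reporter 3T3 cells is read by fluorescence in the wells used for the Shh luciferase assay. Treatment lasts 23 hr with conditioned medium, then reagent 1 hr at 37C.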

Assay [7] is described as follows: qHTS assay to identify small molecule agonists of the sonic hedgehog signaling (Shh) pathway (AID 1259368; calls by dose curve; also: series mostly up to about 92 µM; nearly all actives have a fitted effect of over 15% in size). The procedure, abridged:
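NIH/3T3-derived 3T3Gli1-Luc cells carrying a stably integrated Gli1 response element–firefly luciferase reporter were plated, left 4 hr at 37 C, then given compounds in DMSO for 24 hr. Luminescence was read 30 min after adding luciferase reagent.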

A short description of assay [8]: qHTS assay to identify small molecule antagonists of the sonic hedgehog signaling (Shh) pathway (AID 1259369; calls by dose curve; also: nearly all actives have a fitted effect of over 45% in size; also: potency is read from the fitted curve at half-maximal effect). An outline of the steps: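 NIH/3T3-derived 3T3Gli1-Luc cells with stably integrated Gli1-Luc reporter were preincubated 4hr at 37 C, then given compounds in DMSO plus Shh conditioned medium and incubated 24hr. Firefly luciferase luminescence read after 30min reagent at room temperature.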

Assay [9] can be described thus: qHTS assay to identify small molecule agonists of the androgen receptor (AR) signaling pathway in the presence of an antagonist - cell viability counter screen (AID 1259379). Also: series mostly up to about 92 µM; nearly all actives have a fitted effect of over 25% in size. The procedure, abridged: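 MDA-kb2 human breast carcinoma cells (stable MMTV-luciferase, AR/GR responsive) were seeded 3,000 cells/well, pre-incubated 5 hr at 37C without CO2, then given 3.0uM nilutamide and compounds at 15 concentrations for 16 hr. Viability was read by CellTiter-Fluor fluorescence.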

Assay [10] in a line: qHTS assay to identify small molecule agonists of the estrogen receptor beta (ER-beta) signaling pathway - cell viability counter screen (AID 1259380). Also: nearly all actives have a fitted effect of over 30% in size. Also: potency is read from the fitted curve at half-maximal effect. The procedure, abridged:
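ER-beta-UAS-bla HEK293T cells in medium with 2% charcoal-stripped FBS were preincubated 6 hr at 37C, dosed with compound in DMSO for 16 hr, then after the bla read, CellTiter-Glo was added for 30 min at room temperature; luminescence recorded.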

Assay [11] in a line: qHTS assay to identify small molecule antagonists of the estrogen receptor beta (ER-beta) signaling pathway - cell viability counter screen (AID 1259382). Also: nearly all actives have a fitted effect of over 55% in size. Also: potency is read from the fitted curve at half-maximal effect. An outline of the steps:
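ER-beta-UAS-bla HEK293T cells (2,000/well, 2% charcoal-stripped FBS) were pre-incubated 6 hr at 37C, then given compound plus 1nM final 17-beta-estradiol for 16 hr. Viability was read in the same wells by CellTiter-Glo luminescence after 30 min at room temperature.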

Assay [12] can be described thus: qHTS assay to identify small molecule agonists or antagonists of the thyroid stimulating hormone receptor (TSHR) signaling pathway - wild type cell line counter screen (AID 1259384; calls by dose curve). An outline of the steps: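 Counter screen in untransfected Hek293: compounds (15-point titration, triplicate) plus phosphodiesterase inhibitor Ro20-1724 added after 18 h plating; 30 min RT. Intracellular cAMP via competitive d2/cryptate immunoassay, 1 h incubation.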

The target in assay [13] is Estrogen receptor (Homo sapiens) (UniProt P03372). The assay can be described thus: qHTS assay to identify small molecule agonists of the estrogen receptor alpha (ER-alpha) signaling pathway in the presence of an antagonist (AID 1259383; calls by dose curve; also: top concentration of the series differs between compounds; nearly all actives have a fitted effect of over 15% in size). The procedure, abridged:
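VM7Luc4E2 cells (endogenous full-length ER-alpha, 4×ERE-luciferase) were precultured 5 days in phenol red-free medium with 10% charcoal-stripped FBS, given 10.0nM ICI-182,780 (final), then treated with compounds at 15 concentrations for 22hr at 37C; luminescence read with ONE-Glo.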

The target in assay [14] is Thyrotropin receptor (Homo sapiens) (UniProt P16473). The assay can be described thus: qHTS assay to identify small molecule antagonists of the thyroid stimulating hormone receptor (TSHR) signaling pathway (AID 1259385; calls by dose curve; also: nearly all actives have a fitted effect of over 20% in size). An outline of the steps: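 Antagonist mode: compound-treated TSHR-expressing HEK293 cells were stimulated with 1.5 ng/mL TSH (final) in presence of Ro20-1724 for 30 min at RT. HTRF cAMP detection after 1 h; each compound tested at 15 concentrations, triplicate.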

In assay [15] the target is Estrogen receptor beta (Homo sapiens) (UniProt Q92731). Briefly: qHTS assay to identify small molecule agonists of the estrogen receptor beta (ER-beta) signaling pathway (AID 1259377; active = well fitted activation curve with a large enough effect in the signal ratio in the repeat runs, not every such curve was filed as active; the % refers to the signal ratio). The procedure, abridged: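 Screening used GripTite ER-beta-UAS-bla cells held in 2% charcoal-stripped FBS medium. After overnight (16 hr) compound incubation at 37C, beta-lactamase activity was detected with a FRET substrate by fluorescence.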

Assay [16] has the same target. Briefly: qHTS assay to identify small molecule antagonists of the estrogen receptor beta (ER-beta) signaling pathway (AID 1259378; active = well fitted inhibition curve with a large enough effect in the signal ratio in the repeat runs, not every such curve was filed as active; the % refers to the signal ratio). An outline of the steps:
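Antagonist mode: compounds added to beta-lactamase reporter HEK293T ER-beta-UAS cells stimulated with E2 (1nM final), 16 hr at 37C. LiveBLAzer B/G FRET substrate, 2 hours room temperature, fluorescence read-out.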

Assay [17] addresses Androgen receptor (Homo sapiens) (UniProt P10275). Briefly: qHTS assay to identify small molecule agonists of the androgen receptor (AR) signaling pathway in the presence of an antagonist (AID 1259381; calls by dose curve; also: nearly all actives have a fitted effect of over 15% in size; also: potency is read from the fitted curve at half-maximal effect). The procedure, abridged: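 MDA-kb2 human breast carcinoma cells carrying an MMTV-luciferase reporter (AR- and GR-responsive) were treated with compounds at 15 concentrations plus 3.0uM final nilutamide for 16hr at 37C without CO2; luminescence was read after ONE-Glo addition.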

Estrogen receptor (Homo sapiens), sequence (P03372 whole entry, looked up): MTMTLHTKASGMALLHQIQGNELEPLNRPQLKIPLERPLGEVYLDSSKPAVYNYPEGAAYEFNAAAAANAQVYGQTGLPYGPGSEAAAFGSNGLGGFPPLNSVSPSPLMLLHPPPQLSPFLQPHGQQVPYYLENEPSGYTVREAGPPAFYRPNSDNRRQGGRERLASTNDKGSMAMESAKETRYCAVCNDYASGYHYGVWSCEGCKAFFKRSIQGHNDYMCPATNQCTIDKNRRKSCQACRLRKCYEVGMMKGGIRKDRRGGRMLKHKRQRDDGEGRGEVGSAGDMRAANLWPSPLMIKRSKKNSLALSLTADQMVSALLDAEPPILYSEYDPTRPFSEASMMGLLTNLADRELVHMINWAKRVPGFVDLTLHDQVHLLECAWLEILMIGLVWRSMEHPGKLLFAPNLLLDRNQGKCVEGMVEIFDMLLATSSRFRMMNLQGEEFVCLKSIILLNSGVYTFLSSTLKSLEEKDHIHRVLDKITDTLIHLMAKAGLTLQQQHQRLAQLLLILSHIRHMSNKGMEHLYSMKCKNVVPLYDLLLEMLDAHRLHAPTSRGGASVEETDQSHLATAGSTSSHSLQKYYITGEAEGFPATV
Estrogen receptor beta (Homo sapiens), sequence (Q92731 whole entry, looked up): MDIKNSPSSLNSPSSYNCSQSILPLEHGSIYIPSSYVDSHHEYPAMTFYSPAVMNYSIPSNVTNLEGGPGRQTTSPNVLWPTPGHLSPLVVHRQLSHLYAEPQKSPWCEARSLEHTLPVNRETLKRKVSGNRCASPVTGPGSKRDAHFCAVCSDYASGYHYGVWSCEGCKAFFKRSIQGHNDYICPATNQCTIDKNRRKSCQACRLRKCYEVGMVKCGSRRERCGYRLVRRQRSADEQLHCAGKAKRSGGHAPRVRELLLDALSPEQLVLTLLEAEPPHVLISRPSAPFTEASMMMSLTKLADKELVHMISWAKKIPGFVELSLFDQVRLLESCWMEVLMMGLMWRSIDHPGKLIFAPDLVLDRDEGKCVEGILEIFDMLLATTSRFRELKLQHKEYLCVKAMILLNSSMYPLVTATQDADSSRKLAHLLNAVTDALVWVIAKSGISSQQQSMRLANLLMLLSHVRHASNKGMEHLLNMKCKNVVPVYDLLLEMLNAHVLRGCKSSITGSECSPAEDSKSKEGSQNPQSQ
Androgen receptor (Homo sapiens), sequence (P10275 whole entry, looked up): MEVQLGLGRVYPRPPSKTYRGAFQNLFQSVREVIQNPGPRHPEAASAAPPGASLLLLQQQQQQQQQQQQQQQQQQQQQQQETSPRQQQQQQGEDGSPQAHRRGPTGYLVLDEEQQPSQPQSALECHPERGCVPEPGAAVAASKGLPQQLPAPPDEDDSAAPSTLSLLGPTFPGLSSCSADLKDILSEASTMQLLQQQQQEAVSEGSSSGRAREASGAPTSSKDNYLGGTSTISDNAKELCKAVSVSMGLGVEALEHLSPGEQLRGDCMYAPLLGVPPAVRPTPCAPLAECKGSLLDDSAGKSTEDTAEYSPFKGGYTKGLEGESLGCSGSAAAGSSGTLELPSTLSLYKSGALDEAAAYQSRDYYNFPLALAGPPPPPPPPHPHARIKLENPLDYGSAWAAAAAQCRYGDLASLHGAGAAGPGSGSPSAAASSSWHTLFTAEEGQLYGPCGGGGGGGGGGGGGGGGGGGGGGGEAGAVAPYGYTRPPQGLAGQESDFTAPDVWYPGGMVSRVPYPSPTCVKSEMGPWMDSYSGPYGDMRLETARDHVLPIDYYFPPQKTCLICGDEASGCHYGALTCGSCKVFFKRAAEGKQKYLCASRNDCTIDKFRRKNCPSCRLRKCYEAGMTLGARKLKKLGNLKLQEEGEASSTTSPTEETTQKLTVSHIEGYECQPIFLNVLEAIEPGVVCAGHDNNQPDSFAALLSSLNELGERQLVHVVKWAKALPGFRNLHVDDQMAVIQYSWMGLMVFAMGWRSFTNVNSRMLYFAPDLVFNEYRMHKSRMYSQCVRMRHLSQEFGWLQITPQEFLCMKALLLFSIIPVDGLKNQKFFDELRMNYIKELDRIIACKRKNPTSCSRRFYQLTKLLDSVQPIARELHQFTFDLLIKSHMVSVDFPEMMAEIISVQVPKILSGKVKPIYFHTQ
Thyrotropin receptor (Homo sapiens), sequence (P16473 whole entry, looked up): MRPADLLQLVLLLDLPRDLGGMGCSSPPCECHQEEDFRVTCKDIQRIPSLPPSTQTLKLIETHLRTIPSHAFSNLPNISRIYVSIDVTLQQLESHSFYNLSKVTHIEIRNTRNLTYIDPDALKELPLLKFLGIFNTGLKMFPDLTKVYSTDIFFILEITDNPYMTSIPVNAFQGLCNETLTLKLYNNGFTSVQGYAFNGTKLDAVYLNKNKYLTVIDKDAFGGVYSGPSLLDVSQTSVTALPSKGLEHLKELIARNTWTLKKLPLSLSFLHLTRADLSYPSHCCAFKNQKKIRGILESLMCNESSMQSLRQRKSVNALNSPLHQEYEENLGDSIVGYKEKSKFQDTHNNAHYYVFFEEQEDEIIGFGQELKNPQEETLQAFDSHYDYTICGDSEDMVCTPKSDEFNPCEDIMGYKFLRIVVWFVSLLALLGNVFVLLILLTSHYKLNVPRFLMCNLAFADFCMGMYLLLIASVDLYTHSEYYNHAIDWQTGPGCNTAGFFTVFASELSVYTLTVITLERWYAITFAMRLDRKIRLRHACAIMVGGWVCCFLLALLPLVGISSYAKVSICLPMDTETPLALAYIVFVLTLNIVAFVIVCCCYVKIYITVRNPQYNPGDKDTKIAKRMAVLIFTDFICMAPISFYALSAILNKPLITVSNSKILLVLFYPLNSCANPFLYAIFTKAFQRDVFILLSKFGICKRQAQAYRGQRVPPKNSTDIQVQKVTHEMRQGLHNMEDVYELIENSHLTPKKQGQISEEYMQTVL

`CC(=O)[O][Al]`: the Potency result in assay [1], in assay [2], in assay [3], in assay [4], in [5] and in assay [6] was “inactive” each time. Further, the Potency result in [8], in [9], in assay [10], in assay [11] and in assay [12] was “inactive” throughout. Also, the compound was classed as inactive in [7].

In the case of `CN(C)c1ccc(CCO)cc1`, the Potency result in assay [1], in assay [2], in assay [3], in assay [4], in assay [5] and in assay [6] was “inactive” throughout. Besides, the Potency result in [8], in assay [9], in assay [10], in [11], in [13] and in [12] was “inactive” each time. The Potency entry in assay [14] was “inactive”. The compound was classed as inactive in assay [7].

For `CC(=O)c1cccc([N+](=O)[O-])c1`, the Potency result in [1], in assay [2], in assay [3], in assay [6], in assay [8] and in assay [15] was “inactive” throughout. Moreover, the Potency result in assay [16], in assay [9], in assay [10], in assay [11] and in [13] was “inactive” throughout. In assay [7], the compound was called inactive.

For the compound `CCOC(=O)COC(=O)c1cc(Oc2ccc(C(F)(F)F)cc2Cl)ccc1[N+](=O)[O-]`, the Potency entry in [1], in assay [2], in [3], in assay [4], in assay [5] and in [6] was “inactive” each time. Moreover, the Potency result in assay [15], in assay [16], in assay [9], in assay [10], in assay [17] and in [11] was “inactive” each time. The outcome in [7] was inactive.

For the compound `CCCNCC(O)COc1ccccc1C(=O)CCc1ccccc1` (stereo not given), the Potency result in assay [1], in [2], in assay [3], in assay [4], in assay [6] and in assay [15] was “inactive” throughout. The Potency result in [9] and in assay [12] was “inactive” in each case. For the same compound, the compound was classed as inactive in assay [7]. The Potency is 4.73 µM (active) in assay [8], 26.6 µM (active) in assay [10] and 23.7 µM (active) in assay [11].

`C[C@@H]1C[C@H]2[C@@H]3CCC4=CC(=O)C=C[C@]4(C)[C@@]3(F)[C@@H](O)C[C@]2(C)[C@@]1(O)C(=O)COC(=O)c1ccncc1`: the Potency result in assay [1], in [2], in [3], in [4], in assay [5] and in assay [6] was “inactive” throughout. For the same compound, the Potency entry in assay [8], in assay [11] and in assay [13] was “inactive” throughout. Moreover, the compound was classed as inactive in assay [7]. The Potency in assay [10] is 29.8 µM (active); in assay [17], 0.0067 µM (active).

As to `CCCCC(CC)COC(=O)COc1ccc(Cl)cc1Cl` (stereo not given), the Potency entry in [1], in [2], in assay [3], in [4], in assay [6] and in assay [8] was “inactive” each time. In addition, the Potency result in assay [15], in assay [16], in assay [9], in [11], in [13] and in [12] was “inactive” in each case. The call in assay [7] was inactive.

`CC(C)(CO)[N+](=O)[O-]`: the Potency entry in [1], in [2], in assay [3], in [5], in [6] and in assay [8] was “inactive” in each case. Moreover, the Potency entry in assay [15], in assay [16], in [9], in [10] and in assay [11] was “inactive” throughout. For the same compound, the compound was classed as inactive in assay [7].
